Source: PubChem (National Center for Advancing Translational Sciences (NCATS))
CXXC DNA block: MLL CXXC-DNA interaction inhibition. MLL-CXXC / FITC-HOXA9 DNA fluorescence polarization. Potency, µM (highest dose often 115 µM), without a hit: at the highest dose activity change, negative = inhibition, actives largely listed as inhibitors. hit rate 0.037% among 290,000. AID 2662; active means well fitted inhibition curve with a large enough effect in the polarisation, with a control signal flat, not every such curve was filed as active; inconclusive means small, poorly fitted or top-dose-only effect, or effect the other way, or a change in a side signal; inactive means no such curve, though single readings can be large or run the other way; the % refers to the polarisation; further: potency means the concentration at half of the fitted maximal effect
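Purified MLL-CXXC (added from a 7 uM solution) was preincubated 5 min at ambient with pinned compounds in 50 mM Tris-HCl pH 7.5, 50 mM NaCl, 1 mM DTT, 0.05% BSA. Fluorescein-labeled HOX-A9 DNA (50 nM solution) followed, 30 min, then polarization read.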
Menin-MLL TR inh: displaces Texas Red mutant MLL peptide from human menin; O00255; Menin + Texas Red MLL mutant peptide, fluorescence polarization; Potency, µM (highest dose often 61.6 µM), for inactives: top-dose FP activity change, negative = inhibition, usual class: inhibitors; hit rate 0.23% among 270,000; active means well fitted inhibition curve with a large enough effect in the polarisation, with a control signal flat, not every such curve was filed as active; inconclusive means small, poorly fitted or top-dose-only effect, or effect the other way, or a change in a side signal; inactive means no such curve, though single readings can be large or run the other way; the % refers to the polarisation; further: potency means the concentration at half of the fitted maximal effect; % of control where 0% means no effect
Target sequence (O00255 whole entry, looked up): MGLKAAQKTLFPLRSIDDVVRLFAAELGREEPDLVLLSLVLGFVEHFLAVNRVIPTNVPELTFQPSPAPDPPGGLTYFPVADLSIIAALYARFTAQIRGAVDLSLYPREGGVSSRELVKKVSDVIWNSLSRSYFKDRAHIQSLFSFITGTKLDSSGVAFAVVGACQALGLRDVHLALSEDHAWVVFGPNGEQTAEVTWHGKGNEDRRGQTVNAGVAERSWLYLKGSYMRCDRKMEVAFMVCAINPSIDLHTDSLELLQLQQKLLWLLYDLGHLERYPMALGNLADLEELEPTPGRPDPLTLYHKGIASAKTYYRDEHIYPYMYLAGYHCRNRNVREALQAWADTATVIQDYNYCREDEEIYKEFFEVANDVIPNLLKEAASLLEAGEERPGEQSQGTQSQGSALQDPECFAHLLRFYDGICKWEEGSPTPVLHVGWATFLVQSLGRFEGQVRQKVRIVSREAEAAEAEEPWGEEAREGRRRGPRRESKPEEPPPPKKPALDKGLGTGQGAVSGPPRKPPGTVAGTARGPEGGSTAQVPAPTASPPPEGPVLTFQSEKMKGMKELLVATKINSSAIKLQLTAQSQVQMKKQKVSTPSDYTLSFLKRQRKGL
Menin-MLL FL inh: menin-MLL binding inhibition, fluorescein peptide; Fluorescence polarization, fluorescein-MLL peptide displacement from menin; FP activity change, % at 61.4 µM; 290,000 tested, under 10 active; active means well fitted curve in the direction sought with a large enough effect in the polarisation, not every such curve was filed as active; inconclusive means small, poorly fitted or top-dose-only effect, or effect the other way, or a change in a side signal; inactive means no such curve, though single readings can be large or run the other way; the % refers to the polarisation; further: % of control where 0% means no effect
ClpP mod: qHTS Assay for Activators of ClpP; ATP-dependent Clp protease proteolytic subunit (Bacillus subtilis (strain 168)), P80244; purified B. subtilis ClpP, FRET peptide cleavage, 20 min; Potency, µM (highest dose often 57.5 µM), for the others: at the top dose activity change, negative = active; hit rate 1.9% among 340,000; active means well fitted falling curve with a large enough effect; inconclusive means small, poorly fitted or top-dose-only effect; inactive means no such curve, though single readings can be large or run the other way; further: potency means the concentration at half of the fitted maximal effect; the source files actives as falling curves though it sought activators and does not explain the sign; nearly all actives have a fitted effect of over 65% in size
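ClpP 10 microg/mL final, pH 8 Tris/KCl buffer with BSA, glycerol, Tween-20; compound pinned in; FRET-FV substrate; RT 20 min; Ex320/Em430; ΔFRET vs ADEP 5.8 microM, DMSO, no enzyme.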
p53 reactivation: restores transcriptional activity of mutant p53 | H1299 p53-A138V BP100-luciferase reporter, luminescence, 24 h | Potency, µM (top dose mostly 92.2 µM), for inactives: top-dose activity change, positive = activation, hits mostly activators | hit rate 0.063% among 320,000 | AID 504706; further: potency means the concentration at half of the fitted maximal effect; % of control where 0% means no effect; nearly all actives have a fitted effect of over 45% in size
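H1299 (p53-null), stable ts p53-A138V + BP100-Luc; 1000 cells/well, Opti-MEM/10% FBS; cpd 4 pt, 1:5; 24 h, 37 deg C, 5% CO2; detection reagent 10 min RT; luminescence.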
ClpP inh valid: Bacillus subtilis ClpP inhibition, validated hit; shares compounds with ClpP mod; purified B. subtilis ClpP, FRET-FV substrate cleavage, 20 min; Potency, µM (titrated, usually from 57.5 µM), for inactives: at the highest dose activity change, negative = inhibition, hits mostly inhibitors; hit rate 40% among 470; AID 743245; further: potency means the concentration at half of the fitted maximal effect; on the % scale 0 is the no-effect control and ±100 the full control effect; nearly all actives have a fitted effect of over 70% in size
An asterisk follows results filed as active; ? = inconclusive; . = no result given. The entries come from a sample that favours hits as a whole. Unless noted, the call rests on the fitted dose curve; in most records, active means well fitted curve in the direction sought with a large enough effect; inconclusive means small, poorly fitted or top-dose-only effect, or another doubt; inactive means no such curve, though single readings can be large; an effect the other way counts as inactive or inconclusive.

SMILES | CXXC DNA block | Menin-MLL TR inh | Menin-MLL FL inh | ClpP mod | p53 reactivation | ClpP inh valid
COc1ccccc1CN1CCCC(CNC(=O)c2cccc3ccccc23)C1 (stereo not given) | -14% | -21% | 0 | 0% | 2% | .
CC(=O)OCC1OC(c2ccccc2)C(OC(C)=O)C(OC(C)=O)C1OC(C)=O (stereo not given) | -2% | -11% | 4 | 1% | 3% | .
O=c1c(N2CCN(c3cccc(Cl)c3)CC2)csc2ccccc12 | . | . | . | -9% | . | .
CC(=O)c1c(O)cc(=O)n(-c2ccccc2)c1-c1ccc(C)cc1 | -11% | . | 3 | -2% | -3% | .
COc1ccc(-c2ccnc(-c3ccc(OCCCF)cc3)n2)cc1 | 5% | ? | 3 | 7.9µM* | 3% | -7%
COc1ccc2oc(=O)c(-c3nnc(N)s3)cc2c1 | -3% | 9% | -1 | . | 12% | .
O=C(NCc1ccccn1)Nc1ccccc1Cl | ? | 7% | -3 | -2% | 29% | .
CCOc1ccccc1NC(=O)c1ccccc1NC(=O)c1ccco1 | -7% | -21% | 3 | . | -7% | .
Cc1ccc(Cn2ccc(NC(=O)c3nn(C)cc3Cl)n2)cc1 | -1% | ? | 3 | 91% | 18% | -1%
CCCN(CC(=O)Nc1ccccc1C)C(=O)c1ccc(-c2ccc(C(C)=O)cc2)o1 | . | . | . | 8.9µM* | -2% | 19µM*
CCOc1ccccc1NC(=O)c1cc2ccccc2o1 | . | . | . | 53% | . | -14%
CC(OC(=O)c1nsc(Cl)c1Cl)C(=O)NC1CCCCC1 (stereo not given) | 1% | . | . | . | 6% | .
O=S(=O)(c1ccc(-c2csc(Nc3ccc(Br)cc3)n2)cc1)N1CCCC1 | ? | . | . | 3.2µM* | -15% | 27µM*
COc1cccc(CNC(=O)CCNC(=O)c2ccccc2OC)c1 | 0% | . | . | 1% | 7% | .
Cn1c(C(=O)NCCC2=CCCCC2)cc2c(=O)n3ccccc3nc21 | 7% | 8% | 4 | 7.9µM* | 18% | -16%
FC(F)(F)c1ccccc1-c1cncnc1NCCN1CCOCC1 | . | 1% | 3 | . | . | .
CCOc1ccc(NC(=O)c2cc3cc4ccc(OC)cc4nc3o2)cc1 | 19% | 5% | 1 | 53% | 0% | 27µM*
CCN1CCN(c2cc(C)c3cc(NC(=S)N(C)Cc4ccccc4)ccc3n2)CC1 | 3% | 0% | 2 | 34% | 2% | 16%
